Calls of active or inactive are those of the source.
Key:
[1] = small molecules captured by biotinylated probe aFSTL3 – biochemical, small-molecule microarray, fluorescence 635/667, stem cell growth factor project, primary screen (AID 1064); conditions: higher = more signal;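 further: measures binding of the biotinylated anti-FSTL3 antibody to printed compounds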
[2] = binders from COS7 lysate, DM2A8 probe, primary screen, torsin A project, cell lysate, small-molecule microarray, fluorescence 635/667 (AID 1065); conditions: higher = more signal, COS7 lysate expressing mutant human TOR1A
[3] = small molecules captured by biotinylated probe aFGF2 – biochemical, small-molecule microarray, fluorescence 635/667, stem cell growth factor project, primary screen (AID 1067); conditions: higher = more signal;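 further: measures binding of biotinylated aFGF2 protein to printed compounds on slides; z-score merges feature fluorescence and signal-to-noise across triplicate slides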
[4] = small molecules captured by biotinylated probe aFGF10 – biochemical, small-molecule microarray, fluorescence 635/667, stem cell growth factor project, primary screen (AID 1071); conditions: higher = more signal;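 further: score merges 667 nm spot intensity and signal to noise from triplicate slides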
[5] = target: Neurogenic locus notch homolog protein 2 (Homo sapiens) (UniProt Q04721); assay: small molecules binding Notch2 protein – biochemical, small-molecule microarray, 635 nm fluorescence, stem cell growth factors, primary screen (AID 1073); conditions: higher = more signal
Chain of Neurogenic locus notch homolog protein 2 (Homo sapiens) (Q04721 whole entry, looked up, canonical isoform): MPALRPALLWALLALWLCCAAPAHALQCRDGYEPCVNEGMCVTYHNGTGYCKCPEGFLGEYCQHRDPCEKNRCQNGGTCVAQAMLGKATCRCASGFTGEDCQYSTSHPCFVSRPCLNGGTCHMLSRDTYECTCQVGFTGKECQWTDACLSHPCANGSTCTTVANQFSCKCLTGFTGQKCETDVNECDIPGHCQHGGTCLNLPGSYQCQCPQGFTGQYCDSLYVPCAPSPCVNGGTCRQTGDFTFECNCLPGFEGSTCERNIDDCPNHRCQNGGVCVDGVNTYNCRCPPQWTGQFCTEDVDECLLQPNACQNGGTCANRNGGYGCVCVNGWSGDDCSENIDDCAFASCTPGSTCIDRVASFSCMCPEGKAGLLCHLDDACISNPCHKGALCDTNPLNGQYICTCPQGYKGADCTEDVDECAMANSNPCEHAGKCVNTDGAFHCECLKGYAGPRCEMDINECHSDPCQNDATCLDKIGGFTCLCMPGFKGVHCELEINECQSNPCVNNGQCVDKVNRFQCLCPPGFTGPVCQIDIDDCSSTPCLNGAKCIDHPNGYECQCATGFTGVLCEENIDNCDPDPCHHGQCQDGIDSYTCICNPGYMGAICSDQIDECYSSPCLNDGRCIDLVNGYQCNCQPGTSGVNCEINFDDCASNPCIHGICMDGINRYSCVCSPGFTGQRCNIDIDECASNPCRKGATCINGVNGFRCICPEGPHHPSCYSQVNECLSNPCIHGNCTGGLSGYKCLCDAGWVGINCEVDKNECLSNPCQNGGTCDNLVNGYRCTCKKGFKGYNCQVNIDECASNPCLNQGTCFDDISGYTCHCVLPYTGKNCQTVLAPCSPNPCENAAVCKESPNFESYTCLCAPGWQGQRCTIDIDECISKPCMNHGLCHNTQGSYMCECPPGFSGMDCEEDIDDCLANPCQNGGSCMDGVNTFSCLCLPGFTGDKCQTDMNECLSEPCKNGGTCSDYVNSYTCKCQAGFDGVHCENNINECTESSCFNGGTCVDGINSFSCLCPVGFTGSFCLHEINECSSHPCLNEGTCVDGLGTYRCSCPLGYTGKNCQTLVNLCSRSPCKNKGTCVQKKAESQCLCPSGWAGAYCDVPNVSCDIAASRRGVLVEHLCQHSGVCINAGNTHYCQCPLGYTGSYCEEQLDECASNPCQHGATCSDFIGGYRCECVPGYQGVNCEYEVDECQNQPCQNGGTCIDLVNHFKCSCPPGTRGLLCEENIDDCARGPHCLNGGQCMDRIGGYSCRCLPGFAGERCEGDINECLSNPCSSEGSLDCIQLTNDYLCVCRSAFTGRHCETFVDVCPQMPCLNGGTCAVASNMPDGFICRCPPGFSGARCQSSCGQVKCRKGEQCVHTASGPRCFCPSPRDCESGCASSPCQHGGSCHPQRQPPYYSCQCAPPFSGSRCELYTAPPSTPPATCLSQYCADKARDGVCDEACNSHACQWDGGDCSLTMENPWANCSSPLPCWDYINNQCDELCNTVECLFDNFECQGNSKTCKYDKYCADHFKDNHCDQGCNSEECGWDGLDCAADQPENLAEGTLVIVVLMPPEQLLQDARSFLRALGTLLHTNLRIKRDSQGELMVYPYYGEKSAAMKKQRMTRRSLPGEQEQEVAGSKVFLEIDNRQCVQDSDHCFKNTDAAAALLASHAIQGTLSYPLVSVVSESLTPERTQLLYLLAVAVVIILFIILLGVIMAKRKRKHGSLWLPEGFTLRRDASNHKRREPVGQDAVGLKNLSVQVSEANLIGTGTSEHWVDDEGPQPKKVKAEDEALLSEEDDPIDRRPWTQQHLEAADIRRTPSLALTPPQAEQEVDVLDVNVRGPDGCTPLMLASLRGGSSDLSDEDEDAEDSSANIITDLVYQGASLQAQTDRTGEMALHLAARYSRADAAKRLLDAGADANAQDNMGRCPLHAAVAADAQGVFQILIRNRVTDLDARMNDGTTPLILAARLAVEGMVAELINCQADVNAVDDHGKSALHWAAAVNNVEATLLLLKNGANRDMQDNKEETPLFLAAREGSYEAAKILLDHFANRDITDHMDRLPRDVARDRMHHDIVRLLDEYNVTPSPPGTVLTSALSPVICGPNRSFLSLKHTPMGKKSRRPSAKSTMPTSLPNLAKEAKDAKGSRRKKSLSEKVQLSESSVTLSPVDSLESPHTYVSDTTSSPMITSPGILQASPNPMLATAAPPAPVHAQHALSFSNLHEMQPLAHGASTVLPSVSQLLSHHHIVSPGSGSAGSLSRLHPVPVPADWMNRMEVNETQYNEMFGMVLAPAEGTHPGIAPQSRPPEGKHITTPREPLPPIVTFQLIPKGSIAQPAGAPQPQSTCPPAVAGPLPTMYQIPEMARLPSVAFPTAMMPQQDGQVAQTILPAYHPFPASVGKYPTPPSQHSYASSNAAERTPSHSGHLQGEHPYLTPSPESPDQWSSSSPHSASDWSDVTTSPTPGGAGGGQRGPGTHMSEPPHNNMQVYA

[6] = target: Pro-neuregulin-1, membrane-bound isoform (Homo sapiens) (UniProt Q02297); assay: small molecules binding neuregulin-1 protein – biochemical, small-molecule microarray, fluorescence 635/667, psychiatric disease protein project, primary screen (AID 1075); conditions: NRG1 binding, 635 nm fluorescence, higher = more signal;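 further: score combines 667 nm spot fluorescence with signal to noise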
[7] = test system: Neuregulin-1 EGF-like domain; assay: small molecules binding NRG1 EGF domain – biochemical, small-molecule microarray, 635 nm fluorescence, primary screen (AID 1081); conditions: higher = more signal;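 further: binding of the protein to compounds printed on small-molecule microarray slides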
[8] = FRG1 expression reporter modulators in myotubes – cell-based, C2C12 myotubes, firefly/Renilla luciferase, luminescence, FRG1 inhibition for FSHD, primary screen (AID 1084); conditions: FRG1 promoter luciferase, higher = more signal, called active from +8 up or from −8 down
[9] = small molecules captured by biotinylated probe aFST – biochemical, small-molecule microarray, fluorescence 635/667, stem cell growth factor project, primary screen (AID 1086); conditions: higher = more signal;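 further: score merges 667 nm fluorescence with signal-to-noise of each printed compound spot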
[10] = binders of probe aHhip on microarray, primary screen, stem cell growth factor project, biochemical, small-molecule microarray, fluorescence 635/667 (AID 1087); conditions: higher = more signal;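 further: score merges spot fluorescence at 667nm with spot signal to noise ratio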
[11] = test system: PRMT1 (protein arginine N-methyltransferase 1); assay: small molecules binding arginine methyltransferase PRMT1 – biochemical, small-molecule microarray, 635 nm fluorescence, primary screen (AID 1088); conditions: higher = more signal;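 further: binding of Prmt1 protein to compounds spotted on small-molecule microarray slides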
[12] = growth effects on S. cerevisiae YJM789 – YJM789 clinical isolate, OD600, 24 h, basal, primary screen (AID 1089); conditions: higher = more signal, called active from +8 up or from −8 down;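 further: growth of clinical yeast isolate S. cerevisiae YJM 789 seeded 1000 cells per well; test concentration not given here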
[13] = S. pombe growth modifiers, basal conditions – strain 972, OD600, 24 h, no modulator, primary screen (AID 1090);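 further: basal condition with compound alone and no growth modifier present; test concentration not given here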; conditions: S. pombe 972 growth, higher = more signal, called active from +8 up or from −8 down
[14] = budding yeast growth modifiers under rapamycin – strain BY4716, OD600, 96 h, primary screen (AID 1091); further: test concentration not given here; conditions: S. cerevisiae BY4716 + rapamycin, higher = more signal, called active from +8 up or from −8 down
[15] = target: Torsin-1A-interacting protein 2 (Homo sapiens) (UniProt Q8NFQ8); assay: small molecules binding lysate-expressed LULL1 – cell lysate, human LULL1 lysate, 635/667 nm fluorescence, primary screen (AID 1092); conditions: small-molecule microarray, hLULL1 lysate binding, 635 nm fluorescence; higher = more signal;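 further: probe is lysate of COS7 cells overexpressing human LULL1; score merges per-feature 667 nm fluorescence with signal-to-noise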
[16] = optical density change of DRC41 E. coli – strain DRC41, OD650, 24 h, E. coli filamentation project, primary screen (AID 1093);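 further: MC1000 strain lacking acrAB efflux and sulA so SOS filamentation is blocked; test concentration not given here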; conditions: E. coli DRC41 growth, higher = more signal, called active from +8 up or from −8 down
[17] = probe aLefty2 binding to arrayed compounds – biochemical, biotinylated probe, 635/667 nm fluorescence, primary screen (AID 1094); conditions: small-molecule microarray, higher = more signal;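 further: score merges spot fluorescence near 667 nm with spot signal-to-noise ratio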
[18] = test system: Noggin (protein binding on small-molecule microarray); assay: small molecules binding Noggin protein – biochemical, 635/667 nm fluorescence, primary screen (AID 1095); conditions: 635 nm fluorescence, higher = more signal;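 further: score merges 667 nm feature fluorescence with signal to noise over triplicate slides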
[19] = target: Neurogenic locus notch homolog protein 3 (Homo sapiens) (UniProt Q9UM47); assay: small molecules binding NOTCH3 protein – biochemical, 635/667 nm fluorescence, primary screen (AID 1096); conditions: small-molecule microarray, 635 nm fluorescence, higher = more signal
Chain of Neurogenic locus notch homolog protein 3 (Homo sapiens) (Q9UM47 whole entry, looked up): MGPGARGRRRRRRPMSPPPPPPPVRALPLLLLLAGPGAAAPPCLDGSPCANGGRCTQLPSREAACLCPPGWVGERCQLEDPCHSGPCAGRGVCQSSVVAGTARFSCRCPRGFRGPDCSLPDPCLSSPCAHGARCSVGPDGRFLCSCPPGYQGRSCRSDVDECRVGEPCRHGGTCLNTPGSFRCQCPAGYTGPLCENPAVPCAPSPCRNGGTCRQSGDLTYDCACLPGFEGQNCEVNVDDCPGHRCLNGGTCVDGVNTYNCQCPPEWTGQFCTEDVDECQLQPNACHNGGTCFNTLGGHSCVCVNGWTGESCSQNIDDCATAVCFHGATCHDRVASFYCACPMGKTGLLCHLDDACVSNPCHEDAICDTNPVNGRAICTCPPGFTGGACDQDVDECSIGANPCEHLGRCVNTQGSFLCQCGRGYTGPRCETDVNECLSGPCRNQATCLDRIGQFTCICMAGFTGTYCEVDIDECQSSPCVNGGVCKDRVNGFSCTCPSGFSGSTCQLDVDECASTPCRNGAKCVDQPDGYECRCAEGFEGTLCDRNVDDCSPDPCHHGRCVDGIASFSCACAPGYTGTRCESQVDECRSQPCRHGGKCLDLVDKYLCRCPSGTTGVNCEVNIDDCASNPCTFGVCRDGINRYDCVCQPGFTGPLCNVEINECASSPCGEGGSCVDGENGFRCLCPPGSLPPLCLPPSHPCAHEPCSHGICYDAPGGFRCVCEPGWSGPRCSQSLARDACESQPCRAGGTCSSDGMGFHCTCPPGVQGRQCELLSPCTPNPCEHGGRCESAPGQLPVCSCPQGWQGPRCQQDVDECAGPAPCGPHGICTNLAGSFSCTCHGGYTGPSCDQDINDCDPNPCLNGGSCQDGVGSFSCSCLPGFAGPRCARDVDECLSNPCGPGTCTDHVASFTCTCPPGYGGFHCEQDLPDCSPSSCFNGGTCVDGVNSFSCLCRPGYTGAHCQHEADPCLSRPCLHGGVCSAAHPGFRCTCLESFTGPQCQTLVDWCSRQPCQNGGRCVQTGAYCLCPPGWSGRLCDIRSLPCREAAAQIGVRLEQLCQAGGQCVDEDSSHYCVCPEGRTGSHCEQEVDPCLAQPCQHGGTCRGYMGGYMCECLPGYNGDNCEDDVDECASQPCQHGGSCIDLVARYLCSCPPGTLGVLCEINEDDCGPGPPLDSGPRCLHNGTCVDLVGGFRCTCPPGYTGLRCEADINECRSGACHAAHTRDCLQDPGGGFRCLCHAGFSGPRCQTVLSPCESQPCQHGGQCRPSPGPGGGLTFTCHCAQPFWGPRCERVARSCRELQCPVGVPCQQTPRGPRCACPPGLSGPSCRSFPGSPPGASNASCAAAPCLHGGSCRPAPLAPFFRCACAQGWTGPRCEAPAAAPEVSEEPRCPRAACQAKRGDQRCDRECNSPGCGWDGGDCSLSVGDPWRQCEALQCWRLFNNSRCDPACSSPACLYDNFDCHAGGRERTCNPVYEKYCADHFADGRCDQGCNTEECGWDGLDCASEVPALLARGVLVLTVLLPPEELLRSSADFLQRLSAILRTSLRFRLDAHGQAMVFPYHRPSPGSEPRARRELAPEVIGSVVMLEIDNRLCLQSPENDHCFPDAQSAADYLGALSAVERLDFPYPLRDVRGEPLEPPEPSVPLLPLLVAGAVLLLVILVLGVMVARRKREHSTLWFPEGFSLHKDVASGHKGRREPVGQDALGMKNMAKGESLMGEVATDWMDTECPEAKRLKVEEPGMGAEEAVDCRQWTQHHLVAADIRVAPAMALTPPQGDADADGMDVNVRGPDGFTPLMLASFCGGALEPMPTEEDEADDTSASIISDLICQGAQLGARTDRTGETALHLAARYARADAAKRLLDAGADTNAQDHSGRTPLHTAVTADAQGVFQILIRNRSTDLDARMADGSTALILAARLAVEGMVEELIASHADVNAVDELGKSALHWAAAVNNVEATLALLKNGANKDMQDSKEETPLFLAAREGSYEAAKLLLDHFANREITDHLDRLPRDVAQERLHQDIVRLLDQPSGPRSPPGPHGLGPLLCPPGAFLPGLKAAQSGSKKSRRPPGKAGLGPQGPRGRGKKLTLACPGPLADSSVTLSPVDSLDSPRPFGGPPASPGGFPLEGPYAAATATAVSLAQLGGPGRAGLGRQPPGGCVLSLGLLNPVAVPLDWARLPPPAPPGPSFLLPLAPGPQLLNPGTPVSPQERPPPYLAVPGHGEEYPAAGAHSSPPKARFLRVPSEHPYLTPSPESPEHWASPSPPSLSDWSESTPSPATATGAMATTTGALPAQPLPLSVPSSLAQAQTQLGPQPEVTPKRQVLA

[20] = probe aEGFR binding to arrayed compounds – biochemical, biotinylated probe, 635/667 nm fluorescence, primary screen (AID 1097); conditions: small-molecule microarray, higher = more signal;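 further: probe is a biotinylated anti-EGFR antibody binding compounds printed on slides; score combines fluorescence near 667 nm and signal to noise of each spot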

Compound | composite z-score [1] | composite z-score [2] | composite z-score [3] | composite z-score [4] | composite z-score [5] | composite z-score [6] | composite z-score [7] | z-score [8] | composite z-score [9] | composite z-score [10] | composite z-score [11] | z-score [12] | z-score [13] | z-score [14] | composite z-score [15] | z-score [16] | composite z-score [17] | composite z-score [18] | composite z-score [19] | composite z-score [20]
CCOC(=O)C[C@H]1[C@H](OC(=O)c2cc3ccccc3oc2=O)[C@@H](NC(=O)C2CCCCC2)c2cc(OCCCO)ccc2N1C(=O)c1ccccc1 | -0.565 | 0.0071 | -0.121 | 0.642 | 1.29 | 0.0246 | 0.863 | 0.0161 (inactive) | 0.564 | -0.0618 | 0.633 | -0.415 (inactive) | -0.894 (inactive) | -0.0843 (inactive) | 1.45 | 2.03 (inactive) | -0.0668 | 0.844 | 0.615 | 0.25
COC(=O)[C@@]1(Cc2ccccc2)[C@H]2c3cc(C(=O)N4CCCC4)n(Cc4cccc5ccccc45)c3C[C@H]2CN1C(=O)c1ccccc1 | 1.79 | 0.0848 | 0.705 | 0.913 | 1.63 | 1.49 | 1.21 | -0.165 (inactive) | 2.03 | 0.869 | -1.59 | 0.506 (inactive) | 1.56 (inactive) | 1.43 (inactive) | 2.54 | -0.395 (inactive) | 1.29 | -0.685 | 0.943 | 0.891
O=C1NC(=O)C2C1C=CC(C(O)c1cccc3ccccc13)N2Nc1ccccn1 (stereo not given) | -0.0559 | 0.143 | -0.0281 | 0.357 | 1.19 | 0.961 | 0.39 | 0.661 (inactive) | 0.125 | -0.242 | 0.246 | 0.143 (inactive) | 1.14 (inactive) | -0.207 (inactive) | 1.37 | 0.213 (inactive) | 0.127 | -0.321 | -0.198 | -0.0766
COc1ccc([Si](C)(C)[C@H]2[C@H](CCn3cc([C@H](O)c4ccccc4)nn3)O[C@@]3(C(=O)N(Cc4cccc(N5CCOC5=O)c4)c4ccccc43)[C@@H]2C)cc1 | -0.218 | 0.071 | -0.003 | 0.29 | 0.401 | 0.209 | 1.04 | -0.955 (inactive) | -0.0127 | 0.155 | 0.961 | -0.0578 (inactive) | 0.947 (inactive) | 1.95 (inactive) | 0.872 | -0.565 (inactive) | 0.0342 | 0.827 | 1.04 | 0.117
CN(C)CCCNC(=O)[C@@]1(c2ccc([N+](=O)[O-])cc2)CC(=O)N(C2CCCCC2)[C@@H]1c1ccc(CO)cc1 | 0.4 | 0.595 | -0.0717 | -0.466 | -0.513 | 1.52 | 0.692 | -0.767 (inactive) | -0.114 | 0.0373 | 1.54 | 1.78 (inactive) | -8.13 (active) | -1.97 (inactive) | 1.09 | 0.59 (inactive) | -0.0259 | 0.0069 | 0.444 | -0.0978
CCCCC=C[C@@H](NC(=O)Oc1cccc(C(F)(F)F)c1)c1ccccc1 | 1.56 | 0.974 | 0.84 | 1.03 | 1.55 | 1.47 | 1.11 | -3.84 (inactive) | 2.02 | 2.27 | 0.745 | 1.06 (inactive) | 0.0148 (inactive) | 1.01 (inactive) | 0.277 | -2.21 (inactive) | 0.839 | -0.0732 | 1.08 | 0.4
